# Assay outcomes from PubChem BioAssay.
# The sample as a whole holds a higher share of hits than the screen did.
# IDE exosite FP: exo-site inhibitors of human insulin-degrading enzyme; P14735; purified IDE, FL-6b probe fluorescence polarization; stronger effect = lower value; z-score at 20 µM; hit rate 6.3% among 17,000;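 active = z-score of -3 or lower, meaning strong loss of probe binding signal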;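 note: His-tagged human IDE residues 42-1019 made in E. coli with 30 nM FL-6b probe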
# * = called active by the depositor; ! = not confirmed by another sample.
SMILES,IDE exosite FP
COc1ccc2c3c(n(C)c2c1)[C@H](CO)N(C)CC31CCN(C(=O)c2cccnc2)CC1,-0.19
COCC(=O)N1CC(=O)N2[C@H](CO)[C@@H](c3ccc(C#CCc4ccccc4)cc3)[C@@H]2C1,-3
O=C(C1CCC1)N1CC(=O)N2[C@H](C1)[C@@H](c1ccc(-c3cccnc3)cc1)[C@@H]2CO,-1.7
N#Cc1cccc(-c2ccc(C3[C@@H]4CN(C(=O)c5ccccn5)C[C@H]3N4)cc2)c1 (stereo not given in full),0.89
O=C(CC1CC1)N1CC(=O)N2[C@H](CO)[C@H](c3ccc(C#Cc4ccc(F)cc4)cc3)[C@H]2C1,0.74
O=C(c1ccc(F)cc1)N1CCCCN2[C@@H](CO)[C@H](c3ccc(C#CC4(O)CCCC4)cc3)[C@@H]2C1,5.8
OC[C@H]1[C@@H](c2ccc(-c3cncnc3)cc2)[C@@H]2CN(CC3CCOCC3)CCCCN12,3.7
OC[C@@H]1[C@H](c2ccc(-c3ccccc3)cc2)[C@@H]2CN(CCC(F)(F)F)CCCCN12,3.5
CCC(=O)N1[C@@H](CO)[C@@H](c2ccccc2)C12CN(C(=O)Nc1ccccc1F)C2,-0.89
Cc1cccc(-c2ccc([C@@H]3[C@H](CO)N4CCCCN(C(=O)c5cccnc5)C[C@@H]34)cc2)c1,-1.4
CCCNC(=O)N1CC(=O)N2[C@H](CO)[C@H](c3ccc(C#Cc4cccc(OC)c4)cc3)[C@@H]2C1,-2
C[C@@H]1CCCCO[C@@H](CN(C)C(=O)CCC(F)(F)F)[C@H](C)CN([C@H](C)CO)C(=O)c2cc(NC(=O)C3CCCCC3)ccc2O1,-0.27
CC(C)C#Cc1ccc([C@@H]2[C@H](CO)N3C(=O)CN(C(=O)NC4CCCC4)C[C@@H]23)cc1,-1.4
O=C(C[C@H]1CC[C@@H]2[C@H](COC[C@H](O)CN2C(=O)c2ccccc2F)O1)NCc1ccc(Cl)c(Cl)c1,0.15
OC[C@@H]1[C@@H](c2ccc(C#Cc3ccccc3F)cc2)[C@@H]2CN(Cc3cncnc3)CCCCN12,-6.3*
Cc1ccccc1-c1ccc(C2[C@@H]3CN(S(=O)(=O)c4ccccc4C)C[C@H]2N3)cc1 (stereo not given in full),-11*!
O=C(NC1CCCC1)N1CCCCN2[C@H](CO)[C@@H](c3ccc(/C=C/c4ccccc4)cc3)[C@@H]2C1,-2.8
CC(C)[C@@H]1C(=O)NCCC=CC[C@@H](C)Oc2ccccc2C(=O)N1C (mixture of isomers),-0.46
CNC[C@@H]1Oc2cc(C#Cc3ccccc3OC)ccc2S(=O)(=O)N([C@@H](C)CO)C[C@H]1C,-0.4
O=C(c1ccc(F)cc1)N1CCCCN2[C@H](C1)[C@@H](c1ccc(/C=C/c3ccccc3)cc1)[C@@H]2CO,2.6
CN1CCCCN2[C@H](CO)[C@H](c3ccc(C#Cc4ccccc4F)cc3)[C@@H]2C1,-5.5*
C/C=C/c1ccc([C@@H]2[C@@H](CO)N(C(=O)NCCC)[C@H]2CNC(=O)C2CC2)cc1,1.7
COC(=O)c1ccc(CN2CC(=O)N3[C@H](CO)[C@@H](c4ccc(Br)cc4)[C@H]3C2)cc1,2.8
O=S(=O)(c1ccccc1F)N1CCCCN2[C@H](CO)[C@@H](c3ccc(-c4cccnc4)cc3)[C@H]2C1,1
COCC#Cc1ccc([C@@H]2[C@@H](CO)N3CCCCN(C(=O)COC)C[C@H]23)cc1,1
SMILES,IDE exosite FP
COc1ccc(-c2ccc([C@@H]3[C@@H](CO)N4C(=O)CN(C(=O)c5cccnc5)C[C@H]34)cc2)cc1,0.58
OC[C@H]1[C@@H](c2ccc(/C=C/c3ccccc3)cc2)[C@H]2CN(Cc3ccncc3)CCCCN21,-5.7*
O=C(C[C@H]1C=C[C@@H](NC(=O)c2ccc3c(c2)OCO3)[C@@H](CO)O1)NC1Cc2ccccc2C1,0.72
COc1cccc(NC(=O)Nc2ccc3c(c2)C(=O)N(C)C[C@H](OC)[C@@H](C)CN[C@H](C)CO3)c1,-1.2
OC[C@H]1[C@@H](c2ccc(C#Cc3ccccc3F)cc2)[C@@H]2CN(Cc3cncnc3)CCCCN12,-15*
Cc1ccccc1-c1ccc([C@H]2[C@H]3CN(S(=O)(=O)Cc4ccccc4)CCCCN3[C@H]2CO)cc1,1.7
CC(C)C#Cc1ccc([C@@H]2[C@@H](CO)N3C(=O)CN(S(=O)(=O)c4ccccc4)C[C@@H]23)cc1,0.01
O=C(c1ccc(F)cc1)N1CC(=O)N2[C@H](C1)[C@@H](c1ccc(C3=CCCC3)cc1)[C@@H]2CO,6.4
COCC#Cc1ccc([C@H]2[C@@H](CO)N3CCCCN(C(=O)COC)C[C@H]23)cc1,2.6
OC[C@H]1[C@H](c2ccc(C#Cc3ccccc3)cc2)[C@H]2CN(Cc3cncnc3)CCCCN21,-7.8*
O=C(Nc1cccc(Cl)c1)N1[C@@H]2CNC[C@H]1C2c1ccc(/C=C/c2ccccc2)cc1 (stereo not given in full),-0.29
CN(C)C(=O)c1cc2c(c(-c3cccc(/C=C/c4ccccc4)c3)n1)[C@H](CCO)N([S@@](=O)C(C)(C)C)C2,-1.1
CCC(=O)N1CC(=O)N2[C@H](C1)[C@@H](c1ccc(C#Cc3cccc(F)c3)cc1)[C@@H]2CO,-1.3
COc1cccc(C#Cc2ccc([C@H]3[C@@H](CO)N4C(=O)CN(C(=O)c5ccccc5)C[C@@H]34)cc2)c1,0.74
COc1ccccc1C#Cc1ccc([C@@H]2[C@@H](C#N)N(C(=O)C3CC3)[C@H]2CO)cc1,-4.2*
CC(=O)N1CC(=O)N2[C@@H](CO)[C@H](c3ccc(-c4ccncc4)cc3)[C@@H]2C1,-0.3
O=C(Nc1ccc(F)cc1)N1CC(=O)N2[C@@H](CO)[C@@H](c3ccc(Br)cc3)[C@@H]2C1,2.4
CN1CCN(C(=O)C[C@@H]2CC[C@H]3[C@@H](COc4ccc(NC(=O)c5cccs5)cc4C(=O)N3C)O2)CC1,-1.1
OC[C@H]1[C@H](c2ccc(C#Cc3ccccc3)cc2)[C@@H]2CN(Cc3cncnc3)CCCCN12,-4.5*
COc1ccc(C#Cc2ccc([C@@H]3[C@H]4CN(C(=O)Nc5ccccc5F)CCCCN4[C@H]3CO)cc2)cc1,0.86
O=C1NCCOCn2nncc2CC[C@H]1Cc1cccc(Cl)c1,-0.57
Cc1cccc(S(=O)(=O)N2CCCCN3[C@H](C2)[C@H](c2ccc(-c4cccnc4)cc2)[C@@H]3CO)c1,1.6
COc1ccc(-c2ccc([C@H]3[C@H](CO)N4CCCCN(C(=O)NC(C)C)C[C@@H]34)cc2)cc1,-7.3*
C[C@H]1CC(=O)NCC/C=C\C[C@H](c2cccc(Cl)c2)NC1=O,-1
CO[C@@H]1CN(C)C(=O)c2ccc(NC(=O)NC3CCCCC3)cc2OC[C@@H](C)NC[C@H]1C,-0.075
SMILES,IDE exosite FP
CC(=O)NC[C@H]1[C@@H](c2ccc(-c3cccc(F)c3)cc2)[C@@H](CO)N1C(C)=O,2.1
COc1ccc(-c2ccc([C@@H]3[C@H](C#N)N(C(=O)NC4CCCCC4)[C@H]3CO)cc2)cc1,2
O=C(c1ccncc1)N1CC(=O)N2[C@H](C1)[C@@H](c1ccc(-c3cccnc3)cc1)[C@@H]2CO,-3.2*
COCCNC(=O)C[C@@H]1CC[C@@H]2[C@H](COC[C@H](O)CN2C(=O)c2cc(Cl)cc(Cl)c2)O1,-0.85
COc1cc(CN2CC3(CCN(S(=O)(=O)c4cn(C)cn4)CC3)c3c(n(C)c4cc(OC)ccc34)[C@H]2CO)cc(OC)c1,-2.5
O=C(Cc1ccccn1)N1CC(=O)N2[C@@H](CO)[C@@H](c3ccc(-c4ccccc4)cc3)[C@@H]2C1,-5.6*
